Sfp PPTase inh: qHTS Assay for Inhibitors of Bacillus subtilis Sfp phosphopantetheinyl transferase (PPTase); 4'-phosphopantetheinyl transferase ffp (Bacillus subtilis), Q9F4F7; Biochemical Sfp PPTase activity, qHTS; Potency, µM, usual class: inhibitors; hit rate 3.5% among 310,000; AID 1490, 2009;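 also: the enzyme is Sfp with the accession as filed and its product quenches rhodamine fluorescence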
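Fluorescence-quenching assay: 15 nM Sfp-PPTase preincubated 15 min at room temperature with compound, then 5 uM rhodamine-CoA and 12.5 uM BHQ-2-labelled YbbR peptide added. Fluorescence (ex 525/em 598 nm) read at start and after 30 min; difference gives rate.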
PLK1 PBD inh: qHTS for Inhibitors of PLK1-PDB (polo-like kinase 1 - polo-box domain): Primary Screen | Serine/threonine-protein kinase PLK1 (Homo sapiens), P53350 | Plk1 PBD binding of FITC phosphopeptide, fluorescence polarization | Potency, µM, hits mostly inhibitors | hit rate 2.8% among 360,000 | AID 720504, 2013; also: series mostly up to about 57 µM; nearly all actives have a fitted effect of over 65% in size
RORg inh: qHTS for inhibitors of ROR gamma transcriptional activity | Potency, µM (top dose mostly 53.6 µM), usual class: inhibitors | Drosophila S2 Gal4-RORgamma UAS-luciferase reporter, 20 h | hit rate 5.4% among 310,000 | Nuclear receptor ROR-gamma (Mus musculus), P51450; also: nearly all actives have a fitted effect of over 60% in size
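Stably transfected Drosophila Schneider cells are the test system, with ROR gamma fused to Gal4 and luciferase under UAS control; luminescence is read after 20 hr of 700 uM copper sulfate induction at ambient temperature.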
ALDH1A1 block: qHTS Assay for Inhibitors of Aldehyde Dehydrogenase 1 (ALDH1A1). hit rate 7.3% among 220,000. Potency, µM (titrated, usually from 75.3 µM), hits mostly inhibitors. Purified ALDH1A1, NADH fluorescence, propionaldehyde substrate; active = well fitted inhibition curve with a large enough effect, not every such curve was filed as active; inconclusive = small, poorly fitted or top-dose-only effect, or another doubt; inactive = no such curve, though single readings can be large or run the other way
Target sequence (P00352 whole entry, looked up): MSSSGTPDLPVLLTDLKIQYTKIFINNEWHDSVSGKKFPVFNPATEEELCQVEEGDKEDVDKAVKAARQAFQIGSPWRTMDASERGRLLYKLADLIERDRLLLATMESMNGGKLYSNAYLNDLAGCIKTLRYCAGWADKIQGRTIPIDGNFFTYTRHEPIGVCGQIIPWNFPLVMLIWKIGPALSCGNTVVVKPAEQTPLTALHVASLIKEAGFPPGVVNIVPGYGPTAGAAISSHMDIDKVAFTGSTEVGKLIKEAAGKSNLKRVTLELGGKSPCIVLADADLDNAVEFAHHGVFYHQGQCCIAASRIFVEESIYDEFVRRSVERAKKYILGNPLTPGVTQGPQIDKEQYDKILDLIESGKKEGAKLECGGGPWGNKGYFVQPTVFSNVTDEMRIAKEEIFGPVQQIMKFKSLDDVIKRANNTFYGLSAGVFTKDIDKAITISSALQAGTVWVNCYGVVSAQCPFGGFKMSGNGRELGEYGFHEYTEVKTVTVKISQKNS
Gal4-VP16 FLuc: VP16 counterscreen qHTS for inhibitors of ROR gamma transcriptional activity; hit rate 3.5% among 310,000; Potency, µM (highest dose often 53.6 µM), hits mostly inhibitors; Drosophila S2 Gal4-VP16 UAS-luciferase, luminescence, 20 h; AID 2546, 2010;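 also: Gal4-VP16 expression switched on by copper sulfate through the metallothionein promoter; nearly all actives have a fitted effect of over 50% in size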
Hits are given with their value; i = inactive; ? = inconclusive; nt = not tested or not shown; [ ] = another dose, or the depositor's remark. This is a sample that favours compounds with a hit; in the whole collection about 12% have one here. Unless noted, calls follow the shape of the dose curve; as a rule, active = well fitted curve in the direction sought with a large enough effect; inconclusive = small, poorly fitted or top-dose-only effect, or another doubt; inactive = no such curve, though single readings can be large; an effect the other way counts as inactive or inconclusive.

SMILES | Sfp PPTase inh | PLK1 PBD inh | RORg inh | ALDH1A1 block | Gal4-VP16 FLuc
S=C(NCCc1ccccc1)NC1CC1 | i | i | 4.47µM | i | ?
Nc1ccc2cc3[nH]c4cc(N)ccc4c3nc2c1 | nt | 2.38µM | nt | nt | nt
CCOc1ccc(S(=O)(=O)NCc2ccco2)c2ccccc12 | ? | i | i | 14µM | i
O=C(NC(=S)Nc1ccc(S(=O)(=O)Nc2nccs2)cc1)c1ccccc1F | i | 15µM | ? | 2µM | i
C=CCN(CC=C)C(=S)NC(=O)c1ccc([N+](=O)[O-])cc1 | i | i | 0.13µM | ? | 0.13µM
O=C(N/N=C/c1ccco1)c1ccc(NC(=O)c2ccccc2Cl)cc1 | i | i | i | i | i
O=C(CCNC(=O)N1CC(=O)Nc2ccccc21)NCc1ccc(Cl)cc1 | nt | i | nt | nt | nt
COc1ccc(NC(=O)C(C2CC2)n2c(=O)c(-c3ccccc3)nc3ccccc32)cc1 (configuration not stated) | nt | i | nt | nt | nt
CCOC(=O)c1ccc(NC(=O)Cn2ncc(Cl)c(Cl)c2=O)cc1 | i | ? | ? | 28.2µM | 10µM
COc1ccc(NC(=O)CC2C(=O)N(C)C(=S)N2CCc2ccccc2)cc1 (configuration not stated) | i | i | ? | 0.891µM | i
CC1=C(C#N)C(C)(C)C(C#N)=C(C)N1 | nt | i | nt | nt | nt
CCCNC(=O)C1(C)CCCN(C(=O)CN2C(=O)c3ccccc3C2=O)C1 (configuration not stated) | nt | i | nt | nt | nt
Cc1ccc(S(=O)(=O)Nc2ccc3ccccc3c2[N+](=O)[O-])cc1 | nt | 30µM | nt | nt | nt
S=C(NCc1ccccc1)NC1CCCc2ccccc21 (configuration not stated) | i | ? | 2.5µM | ? | 11µM
CCOC(=O)CC1(C)Sc2ccccc2N1S(=O)(=O)c1ccc(C)cc1 (configuration not stated) | nt | i | nt | nt | nt
CNC(=O)CSc1nc2cc(S(=O)(=O)Nc3ccc(OC)cc3)ccc2o1 | nt | i | nt | nt | nt
Cc1ccc(C(=O)N2CCN(c3ccc(NC(=S)NC(=O)Cc4ccccc4)cc3)CC2)cc1 | i | i | 5.6µM | ? | 8.9µM
O=C(COc1ccc(Br)cc1)N/N=C1/SCC(=O)N1Cc1ccco1 | i | 24µM | i | i | i
COc1ccc(CN=Cc2[nH]c3ccc(Br)c(Cl)c3c2O)cc1 | i | ? | ? | 4µM | i
O=C(Nc1ccc(C(=O)N2CCCCC2)cc1)[C@H]1O[C@@H](n2ccc(=O)[nH]c2=O)[C@H](O)[C@@H]1O | nt | i | nt | nt | nt
Cc1nc(Nc2ccccc2)c2nc(-c3ccccc3)n(CCN3CCOCC3)c2n1 | i | nt | i | ? | i
CCCCCCCCCCOCC(O)CN (configuration not stated) | i | nt | i | nt | i
Oc1c(CN2CCCCC2)cc(COCc2ccccc2)c2cccnc12 | i | i | 0.32µM | i | 0.0089µM
CCOC(COC(=O)c1ccccc1C(=O)O)c1ccccc1 (configuration not stated) | nt | i | nt | nt | nt
O=C(NC1CCCc2c1cnn2-c1ccccc1F)c1ccncc1 (configuration not stated) | nt | i | nt | nt | nt
SMILES | Sfp PPTase inh | PLK1 PBD inh | RORg inh | ALDH1A1 block | Gal4-VP16 FLuc
O=C1C[C@H]2OCC=C3CN4CC[C@@]5(C(=O)O)[C@H](N1)C2[C@H]3C[C@H]45 (some centres not stated) | nt | nt | nt | i[13.5 µM] | nt
O=C(CS(=O)c1ccc(C(F)(F)F)cc1[N+](=O)[O-])Oc1ccc(Cl)cc1 (configuration not stated) | i | 13µM | ? | i | ?
CC1=CC(=C2C(=O)c3ccccc3C2=O)C=C(C)N1Cc1ccco1 | 44.7µM | i | i | 7.94µM | i
COCc1ccc(C(=O)NC2CCCc3c2cnn3-c2ccc(C)c(C)c2)o1 (configuration not stated) | i | i | ? | nt | 11µM
c1cc2c3c(c1)ccc1cccc(c13)C2 | nt | nt | i | i | i
O=C1CC(c2ccccc2)CC(=O)C1Sc1ccc(Cl)cc1 (configuration not stated) | i | 21.2µM | i | ? | i

Assay outcomes from PubChem BioAssay.
